From PubChem
JMJD2A Tudor – inhibitors of human JMJD2A Tudor domain | Potency, µM (doses to about 114 µM), without a hit: at the top dose activity change, negative = inhibition, hits mostly inhibitors | 390,000 tested, 4.4% active | O75164 | AlphaScreen JMJD2A-Tudor / H3K4me3 peptide binding; note: % is set by controls: 0 for no effect and ±100 for the full control effect; nearly all actives have a fitted effect of over 50% in size
BAZ2B inh – BAZ2B (human) inhibition. 360,000 tested, 4.4% active. AlphaScreen BAZ2B-H3K14Ac peptide displacement. Q9UIF8. Potency, µM (highest dose often 114 µM), without a hit: top-dose activity change, negative = inhibition, usual class: inhibitors; note: % is set by controls: 0 for no effect and ±100 for the full control effect; nearly all actives have a fitted effect of over 60% in size
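AlphaScreen displacement: compounds (up to 110uM) incubated 30 min at room temperature with a preformed 50 nM BAZ2B/50 nM biotinylated H3K14Ac peptide complex in PBS pH 7.4 with Tween-20. Donor and acceptor beads at 10 ug/mL final added, 20 min light-protected before reading.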
L3MBTL1 inh – blocks human L3MBTL1; AlphaScreen L3MBTL1–H3K9me1 peptide binding; Potency, µM (titrated, usually from 57.1 µM), for the others: top-dose activity, negative = inhibition, most hits filed as inhibitors; 230,000 tested, 0.66% active; AID 485360; note: % is set by controls: 0 for no effect and ±100 for the full control effect; nearly all actives have a fitted effect of over 60% in size
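L3MBTL1 (50 nM) pre-complexed 30 min with biotinylated H3(1-15)K9me1 peptide (75 nM), then compounds added for 30 min at room temperature; AlphaScreen streptavidin donor/nickel chelate acceptor beads (10 ug/mL final) read after 30 min dark incubation.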
G9a block – blocks human histone lysine methyltransferase G9a; Q96KQ7; G9a H3K9 monomethylation, AlphaScreen, 2 h; Potency, µM (series often up to 102 µM), for the others: at the top dose activity, negative = inhibition, usual class: inhibitors; 350,000 tested, 8.8% active; AID 504332; note: % is set by controls: 0 for no effect and ±100 for the full control effect; nearly all actives have a fitted effect of over 75% in size
Target sequence (Q96KQ7 913-1193 limits assumed): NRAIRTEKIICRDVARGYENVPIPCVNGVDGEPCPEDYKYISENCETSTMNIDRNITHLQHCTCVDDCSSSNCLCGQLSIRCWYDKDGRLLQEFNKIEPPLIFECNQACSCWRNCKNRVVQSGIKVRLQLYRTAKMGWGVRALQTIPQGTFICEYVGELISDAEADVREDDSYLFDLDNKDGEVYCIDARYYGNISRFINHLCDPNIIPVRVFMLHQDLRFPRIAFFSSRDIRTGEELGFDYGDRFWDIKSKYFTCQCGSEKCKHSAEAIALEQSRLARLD
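Enzyme 20 nM + cpd, 15 min RT; add b-H3K9 pep 500 nM / SAM 20 uM; 2 h RT; anti-H3K9me1 Ab 0.5 ug/mL + SA donor / anti-rabbit acceptor beads 20 ug/mL each, 10 min; AlphaScreen read.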
Sfp inh – blocks B. subtilis Sfp PPTase activity; Q9F4F7; Biochemical Sfp PPTase activity, qHTS; Potency, µM, inactives show largest response in the series, negative = inhibition, most hits filed as inhibitors; 310,000 tested, 3.5% active; AID 1490;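 note: the enzyme is Sfp with the accession as filed and its product quenches rhodamine fluorescence; 0% = enzyme reaction without inhibitor and -100% = no enzyme wells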
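Step 1, compound plus 15 nM Sfp-PPTase, 15 min, room temperature. Step 2, add rhodamine-CoA (5 uM) and BHQ-2-YbbR (12.5 uM). Step 3, read 525/598 nm fluorescence at 0 and 30 min.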
HP1b binding inh – blocks HP1-beta chromodomain binding to methylated histone tails. AlphaScreen HP1-beta / biotin-H3K9me3 peptide binding. Potency, µM (top dose mostly 114 µM), for inactives: at the top dose activity change, negative = inhibition, most hits filed as inhibitors. 390,000 tested, 0.56% active. AID 540317. P83916; note: nearly all actives have a fitted effect of over 70% in size
Target sequence (P83916 whole entry, looked up): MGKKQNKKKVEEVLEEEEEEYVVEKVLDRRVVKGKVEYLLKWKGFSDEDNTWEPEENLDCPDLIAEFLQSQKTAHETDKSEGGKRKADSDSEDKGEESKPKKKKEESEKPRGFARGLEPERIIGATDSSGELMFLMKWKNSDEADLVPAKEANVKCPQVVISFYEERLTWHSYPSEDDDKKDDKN
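HP1-beta protein (50 nM final) preincubated 30 min at room temperature with biotinylated H3(1-18)K9me3 peptide (50 nM) in PBS pH 7.4, 0.01% Tween-20, then compound added for 30 min. AlphaScreen streptavidin donor/nickel chelate acceptor beads (10 ug/mL final), 30 min dark, luminescence read.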
The depositor's hits bear a star; ? = inconclusive; / = not tested or not shown; [ ] = dose if it differs, or a comment. A selection: hits, their analogues and other compounds. The true share with any hit is near 12%. Calls come from the whole dose curve; as a rule, active = well fitted curve in the direction sought with a large enough effect; inconclusive = small, poorly fitted or top-dose-only effect, or another doubt; inactive = no such curve, though single readings can be large; an effect the other way counts as inactive or inconclusive. Potency is the fitted concentration of half-maximal effect.

SMILES	JMJD2A Tudor	BAZ2B inh	L3MBTL1 inh	G9a block	Sfp inh	HP1b binding inh
CC(=O)c1c(C)[nH]c(C(=O)Nc2cccc(C)c2C)c1C	-13.4%	0.7%	/	-8.5%	9.0%	1.9%
Cc1cc(NC(=O)CSc2nc3cc(C(=O)NCCCOC(C)C)ccc3c(=O)n2Cc2ccco2)no1	-11.0%	-10.3%	/	-0.4%	56.2µM*	-0.6%
Cc1ccc(C)c(N2CCN(C(=O)Cn3cnc4sc(C)c(S(=O)(=O)N5CCN(c6ncccn6)CC5)c4c3=O)CC2)c1	-12.6%	-0.7%	/	-3.8%[59 µM]	/	27.7%
O=C(Cc1ccccc1[N+](=O)[O-])N1CCOCC1	-5.6%	6.9%	-2.5%	23.6%[59 µM]	6.3%	30.4%
CS(=O)(=O)N1CCC2(CCN(c3ccccc3)CC2)CC1	/	/	/	4.1%[12.7 µM]	-8.9%	/
COc1ccc(Nc2cc(C(=O)N3CCc4ccccc4C3)c3ccccc3n2)c(OC)c1	?	?	?	17.8µM*	2.9%	3.8%
COc1ccc(-c2nc(-c3ccccc3)c(-c3ccc(F)cc3)[nH]2)c(OC)c1C	?	25.1µM*	/	?	/	-12.1%
Cc1ccc(NC(=O)c2ccc(CNS(=O)(=O)c3ccc4c(c3)C(C)(C)C(=O)N4C)cc2)cc1C	-6.2%	-13.8%	/	-6.9%[59 µM]	/	24.1%
Cc1cccc(-c2nc(S(=O)(=O)c3ccccc3)c(N3CCN(c4ccccc4)CC3)o2)c1	-18.8%	-22.1%	/	?	/	1.8%
COC(CNC(=O)c1ccc(N2CCc3ccccc32)c([N+](=O)[O-])c1)OC	?	39.8µM*	-28.1%	44.7µM*	?	?
[O-]/[N+](=C\c1cccc(Br)c1)c1ccccc1	-15.5%	26.7%	/	39.8µM*	11.5%	14.3%
COc1ccccc1NC(c1cccnc1)c1ccc2cccnc2c1O (configuration not stated)	22.4µM*	14.1µM*	?	1.41µM*	20µM*	?
CC(C)(C)NC(=O)C(c1ccncc1)N(CC1CCCO1)C(=O)Cn1nnc(-c2ccc(F)cc2)n1 (configuration not stated)	-11.8%	-13.7%	-5.8%	-1.8%	19.8%	13.4%
Cc1ccc(NC2c3ccccc3C(=O)N2c2cccnc2)cc1 (configuration not stated)	-14.8%	-17.6%	5.4%	-5.7%	18.1%	-7.3%
O=C(Nc1cccc(Cl)c1Cl)c1ccc2c(c1)N(Cc1cccc(Cl)c1)C(=O)c1ccccc1S2(=O)=O	-8.6%	15.1%	/	36.6%[59 µM]	/	63.5%
CCN(Cc1ccccc1)S(=O)(=O)c1ccc(C(=O)N(CCCN(C)C)c2nc3cc(C)cc(C)c3s2)cc1	?	?	-16.3%	25.1µM*	/	?
COc1ccc2nc(C)cc(Nc3ccc(N4CCOCC4)cc3)c2c1	?	?	/	?	-4.1%	-14.2%
N#CCSc1n[nH]c2nc3c(c(=O)n12)C1(CCCC1)Cc1ccccc1-3	-8.3%	/	-7.5%	?	89.1µM*	53.6%
COc1ccc(CNc2ncc(-c3ccccc3)n2C)c2ccccc12	17.8µM*	50.1µM*	-12.5%	/	-24.1%	?
Cc1ccc2nc(Cl)c3cc(C(=O)NCCCN4CCCC4)sc3c2c1	-31.9%	-3.4%	/	50.1µM*	4.4%	16.9%
CCC(C(=O)N1CCN(c2cc(Cl)ccc2C)CC1)n1nc(C)n2c(cc3occc32)c1=O (configuration not stated)	-13.8%	-6.0%	/	3.7%[59 µM]	/	22.4%
CCCn1c(/N=C/c2c[nH]c3ccccc23)nc2ccccc21	63.1µM*	?	-2.8%	9.2%[12.7 µM]	1.4%	-32.2%
O=C(CC1C(=O)NCCN1CC1CCCCC1)NCc1ccccc1Cl (configuration not stated)	-31.2%	-25.2%	-4.1%	-8.8%[12.7 µM]	4.2%	0.5%
Cc1c(-c2cccc(NC(=O)Nc3ccccc3)c2)nc2ncccn12	-2.9%	-3.4%	/	-5.2%[59 µM]	/	20.8%[57 µM]
CNc1ccccc1C(C)(C)c1cc(-c2cc(C)cc(C)c2)no1	-0.7%	-32.6%	7.7%	6.7%[59 µM]	-16.1%	23.3%
SMILES	JMJD2A Tudor	BAZ2B inh	L3MBTL1 inh	G9a block	Sfp inh	HP1b binding inh
CN1CCN(C(=S)c2ccc(N(C)C)cc2)CC1	-18.2%	0.9%	-9.0%	?	-4.7%	?
O=C1CC(Cc2ccccc2)C(=O)N1Cc1ccco1 (configuration not stated)	-20.4%	-33.4%	-1.1%	44.7µM*	14.1µM*	16.0%
COc1ccc2oc(=O)c(C(=O)N3CCN(c4ccc(C)cc4)CC3)cc2c1	-11.9%	-17.2%	/	8.2%[59 µM]	/	19.3%
O=C(COc1c(Br)cc(Br)c2cccnc12)Nc1ccccc1F	-21.8%	50.1µM*	-7.7%[11.4 µM]	44.7µM*	-13.2%	18.2%
O=C(/C=C\c1ccccc1)Nc1ccc(NC(=O)c2ccco2)cc1	10µM*	-8.6%	7.0%	-7.3%	12.5%	?
O=[N+]([O-])c1ccc(N2CCN(c3ccccc3F)CC2)c(S(=O)(=O)N2CCOCC2)c1	?	-9.5%	-5.1%	20µM*	6.4%	5.8%
N#Cc1ccc(N2CCc3ccccc3C2)c([N+](=O)[O-])c1	?	?	-7.1%	?	44.7µM*	4.7%
CCOc1cc(/C=C(\C#N)C(=O)Nc2cccc(C(=O)O)c2)cc(Br)c1OC(=O)c1ccc(OC)cc1	56.2µM*	50.1µM*	/	56.2µM*	79.4µM*	?
CCCCN(C)CCNC(=O)c1c(C)oc2ncnc(N3CCOCC3)c12	-26.5%	12.0%[57.1 µM]	/	-5.8%[59 µM]	/	-2.5%
C(=C/c1ccccc1)/CN1CCN(C(c2ccccc2)c2ccccc2)CC1	/	/	/	?	14.8%	/
Cc1cnc(CNc2nc(-c3ccccc3Cl)nc3ccccc23)cn1	/	/	/	17.8%[0.501 µM]	6.2%	/
CCCOc1ccc(OCCOCCN2CCc3ccccc3C2)cc1	3.55µM*	50.1µM*	/	10µM*	?	?
c1cc2c(cc1CN1CCN(C3CCCCCC3)CC1)OCO2	17.8µM*	17.8µM*	/	10µM*	56.2µM*	?
CCOC(=O)COc1ccccc1/C=C\[N+](=O)[O-]	-14.9%	-29.6%	10.3%	3.55µM*	14.1µM*	24.7%
COC(=O)c1cc(C(=O)OC)cc(-n2c(C)cc(C(=O)COC(=O)CNS(=O)(=O)c3ccc(C)cc3)c2C)c1	-27.3%	-36.2%	?	?	15.2%	-14.2%
COc1c(C)cc(S(=O)(=O)Nc2cccc(-c3ccc(N4CCOCC4)nn3)c2)c(C)c1C	-22.4%	-19.2%	/	9.2%[59 µM]	/	16.2%[57 µM]
COC(=O)c1ccc(/C=C(\C#N)C(=O)NC(C)c2ccccc2)cc1 (configuration not stated)	-30.8%	-3.1%	0.6%	50.1µM*	31.6µM*	11.7%
COc1cc(NC(=O)c2ccc([N+](=O)[O-])o2)ccc1NC(=O)c1ccco1	3.9%	?	/	?	-1.5%	15.0%
O=C(NC1CCCN(Cc2ccc(Cl)cc2)C1)C1CCC1 (configuration not stated)	-4.1%	-15.7%	-1.7%	28.9%	6.4%	21.5%
S=c1nc(C2COc3ccccc3O2)[nH][nH]1 (configuration not stated)	1.78µM*	?	0.7%	3.55µM*	22.4µM*	8.2%
Cc1ccc(C(=O)Nc2nc(-c3ccccn3)cs2)o1	50.1µM*	17.8µM*	?	?	-7.9%	27.1%
CCCC(=O)NC(c1ccccc1Cl)c1ccc2cccnc2c1O (configuration not stated)	-27.4%	-34.3%	3.0%	41.0%	11.9%	40.5%
COc1ccc(-n2c(CNC(=O)COc3ccc(Cl)cc3Cl)n[nH]c2=S)cc1	-6.1%	0.3%	/	7.94µM*	0.6%	72.6%
